# Assay outcomes (PubChem BioAssay)
# Sampled rows, rich in hits. Any-hit rate of the full collection: about 2.9%.
# PLCb3 inh: PLC-beta3 (human) inhibition, primary screen | Q01970 | Purified PLC-beta3, fluorogenic substrate, fluorescence | inhibition, % at 12.2 µM | 370,000 tested, 0.18% active | AID 720704; in the data active = inhibition above about 11%;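 also: 0% = median of compound wells on plate and 100% = full blocker control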
# ADAM17 inh: ADAM17 inhibition, QFRET primary screen; P78536; inhibition, % at 6.95 µM; 370,000 tested, 0.83% active; AID 720648; recombinant ADAM17, EDANS/DABCYL FRET peptide cleavage;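 active = inhibition above the mean of compounds lying between control limits plus 3 SD, set per campaign, cut at about 8.5% in these data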;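 also: 0% = DMSO-only wells as the low control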
# PLC-gamma1 inh: PLC-gamma1 (human) inhibition, primary screen; AID 720700; purified PLC-gamma1, fluorogenic substrate, fluorescence; inhibition, % at 12.2 µM; P19174; 370,000 tested, 0.84% active; in the data active = inhibition above about 9.5%
# KLK7 zymogen act: activates the human kallikrein-7 zymogen; P49862; purified proKLK7, EDANS-DABCYL substrate fluorescence; 100% is mature enzyme control, 0% vehicle; activation, % at 7 µM; 370,000 tested, 0.9% active; AID 652039;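 active = activation above the mean of all tested compounds plus 3 SD, computed per campaign excluding outliers beyond control limits, cut at about 13% in these data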
# Target sequence (P49862 whole entry, looked up): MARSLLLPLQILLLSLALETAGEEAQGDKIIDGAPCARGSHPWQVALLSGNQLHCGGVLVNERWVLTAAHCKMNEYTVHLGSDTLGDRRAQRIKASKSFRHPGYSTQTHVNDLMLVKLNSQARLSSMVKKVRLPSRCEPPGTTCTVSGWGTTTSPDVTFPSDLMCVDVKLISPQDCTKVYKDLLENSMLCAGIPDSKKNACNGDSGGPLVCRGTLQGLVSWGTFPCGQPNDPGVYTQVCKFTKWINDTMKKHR
# ADAM10 inh: ADAM10 inhibition, QFRET primary screen; O14672; recombinant ADAM10, EDANS/DABCYL FRET peptide cleavage, 3 h; inhibition, % at 7 µM; 370,000 tested, 0.62% active;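 active = inhibition above a per-campaign cutoff equal to the mean of compounds falling between control-based bounds plus 3 SD, cut at about 20% in these data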;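 also: 0% = DMSO wells while the 100% control is not disclosed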
# KLK7 act conf: confirmation of human kallikrein-7 zymogen activators. shares compounds with KLK7 zymogen act. purified proKLK7, EDANS-DABCYL substrate fluorescence; scaled: vehicle 0, mature enzyme 100. activation, % at 7 µM. 3,200 tested, 68% active;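 active = activation, as change over the incubation, above the mean of all tested compounds plus 3 SD, cut at about 13% in these data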
# EDANS interfere: fluorescence interference counter-screen for KLK7 activators; EDANS-DABCYL substrate fluorescence interference, no enzyme, 4 h; solvent 0%, active enzyme control 100%; activation, % at 7 µM; shares compounds with KLK7 zymogen act; 3,200 tested, 80% active;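 active = activation above the all-compound mean plus 3 SD, ignoring values outside control-based bounds, cut at about 4.8% in these data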;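 also: value is the 4 h activation minus the activation read at time zero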
# K7 EDANS ctr: optically interferes with EDANS-DABCYL fluorescence, kallikrein-7 activator counter-screen. shares compounds with KLK7 zymogen act. EDANS-DABCYL peptide fluorescence interference, no enzyme. EC50, µM. 250 tested, 20% active;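 active = compounds that raise the fluorescence signal in this interference counterscreen, with EC50 at or below 10 µM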;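 also: intact quenched peptide substrate alone read at 355 nm excitation and 520 nm emission; signal is fluorescence gain from T0 to T4 after four hours at room temperature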
# Numbers without * were called inactive; i = inactive; / = no result shown.
SMILES,PLCb3 inh,ADAM17 inh,PLC-gamma1 inh,KLK7 zymogen act,ADAM10 inh,KLK7 act conf,EDANS interfere,others
COc1cc2c(cc1OC)CN(Cc1ccc(F)cc1)CC2,i,-444.3,i,38.5*,i,13.9*,17.9*,
Cn1c(=O)c2c(c3ccccc31)OC(C)(C)C=C2,-30.8,-11.2,-22.3,1.3,-55.5,/,/,
Cc1c(C)c2c(OCC(=O)N[C@@H](CC(C)C)C(=O)O)cc3c(c2oc1=O)CCC(C)(C)O3,i,i,i,45.4*,i,41.0*,27.4*,K7 EDANS ctr=>69.5
COc1ccc(OC)c(/C=N/NC(=O)C(=O)N2CCCCCC2)c1,-48.7,-16.9,-30.3,50.8*,-61.0,47.8*,45.5*,
CCc1cc(=O)oc2c(CNCc3c(F)cccc3Cl)c(O)ccc12,i,i,i,30.1*,i,41.0*,57.2*,
O=C(COC(=O)C1CC1)NCc1ccc(Cl)cc1Cl,-4.1,-2.0,6.9,-0.4,-16.4,/,/,
COc1ccc(-c2cc(=O)oc3c(C)c(O)c(CN(C)C)cc23)cc1,i,-55.0,i,13.8*,-248.6,-4.7,-7.2,
CCOc1ccc(NC(=O)CN(C)C(=O)C2CC(=O)N(c3cccc(SC)c3)C2)cc1OCC (stereo not drawn),-3.5,-0.8,3.2,0.6,-3.6,/,/,
N#CCC[C@H]1CC[C@]2(CCCN(C(=O)c3ccc4ccccc4n3)C2)O1,-0.6,0.4,-1.1,0.7,-0.6,/,/,
Cc1ccc(S(=O)(=O)N2CCN(CC(=O)N/N=C\c3ccc(Cl)c([N+](=O)[O-])c3)CC2)cc1,-0.6,3.7,-1.4,0.1,1.7,/,/,
Cc1cc(/C=C(\C#N)C(=O)Nc2ccccc2F)c(C)[nH]1,-117.6,-28.0,-70.0,32.3*,-71.7,6.2,6.9*,
Nc1ccc(-c2ncc(-c3ccccc3)o2)cc1,i,i,i,21.3*,i,6.6,3.2,
Cc1ccc(CNC(=O)CSc2nc3ccccc3[nH]2)cc1,-9.5,-2.9,-0.5,0.1,6.6,/,/,
COc1ccc(-c2cn3cc(C(=O)NN)ccc3n2)cc1,i,-168.3,-401.1,39.7*,-490.2,7.7,10.0*,
CCCCNC(=O)c1cc2c(=O)n3cccc(C)c3nc2n(CCN2CCOCC2)c1=N,-340.5,i,-294.0,16.1*,i,5.9,10.2*,
O=C1/C(=C/c2ccco2)Oc2c1ccc(O)c2CN1CCCCC1,i,-26.8,i,13.7*,-84.5,66.5*,73.1*,
Nc1nonc1C(=O)N/N=C/c1cccc([N+](=O)[O-])c1,0.6,-2.2,-0.6,0.5,-2.4,/,/,
COc1ccc(OC)c(C2C(C#N)=C(N)Oc3c2c(C)nn3-c2cccc(Cl)c2)c1 (stereo not drawn),-130.4,-8.1,-76.2,18.7*,-12.8,35.4*,32.6*,
CCCNC(=O)c1cc(C2CCCCN2C(=O)c2ccc3ccccc3c2)on1 (stereo not drawn),-1.9,-1.8,-0.8,0.6,-2.5,/,/,
CC1(C)CC(=O)C(C2(O)C(=O)Nc3ccccc32)CO1 (stereo not drawn),-2.8,-5.7,-0.1,0.2,-1.6,/,/,
CC(COc1ccc([N+](=O)[O-])cc1Cl)CN1CCC(C(O)(c2ccccc2)c2ccccc2)CC1 (stereo not drawn),0.0,5.6,5.6,0.0,10.3,/,/,
CCCCCCC12C(=Cc3cc4c(cc31)OCCO4)c1cc(OC)c(OC)cc1C(CC(=O)OC)N2C(=O)OC (stereo not drawn),i,-189.3,-358.9,17.3*,i,-5.0,-16.5,
COC(=O)Cn1c2ccccc2c(=O)n1C(C)CBr (stereo not drawn),-141.2,-207.5,-88.8,66.7*,i,62.2*,55.1*,
Cc1coc2c(C)c3oc(=O)c(CCC(=O)N[C@H](C(=O)O)C(C)C)c(C)c3cc12,-289.5,-77.1,-216.8,15.7*,-303.0,7.5,10.1*,
COCCNc1cc(C)c(C#N)c2nc3ccccc3n12,i,i,i,37.3*,i,34.4*,46.0*,
SMILES,PLCb3 inh,ADAM17 inh,PLC-gamma1 inh,KLK7 zymogen act,ADAM10 inh,KLK7 act conf,EDANS interfere,others
O=[N+]([O-])c1cccc(C=NNC(=S)NC23CC4CC(CC(C4)C2)C3)c1,0.5,2.6,1.0,0.2,0.1,/,/,
COC(=O)[C@H]1C[C@@H](c2ccccc2)[C@H](C)C1(C)C,-0.6,0.2,0.9,0.0,3.1,/,/,
Cc1cnc(-c2nnc(N(C)C(=O)c3cccnc3)s2)cn1,-48.7,-7.9,-37.5,42.1*,-21.0,72.4*,74.4*,
CCCCOc1ccc(C(=O)n2ccc3ccc(-c4ccc5ccn(Cc6cccc(C(=O)OC)c6)c5c4)cc32)cc1,-24.5,-7.2,-15.5,-0.6,-18.4,/,/,
COc1ccc(Cn2ccc3ccc(-c4ccc5ccn(Cc6ccc(OC)cc6)c5c4)cc32)cc1,-100.1,-16.1,-69.0,-1.3,-41.7,/,/,
C/C=C/c1ccc(OCc2cc(=O)n3cc(C)ccc3n2)c(OC)c1,-38.9,-7.6,-22.3,0.6,-15.2,/,/,
CSC[C@H](NC(=O)COc1cc2c(c3oc(=O)c(C)c(C)c13)CCC(C)(C)O2)C(=O)O,i,i,i,60.2*,i,62.4*,70.3*,
CN(C(=O)CN1C(=O)c2cccc(N)c2C1=O)C1CCCCC1,i,-151.0,i,109.0*,i,73.9*,76.3*,
CCOC(=O)c1c(NC(=S)Nc2ccc(OCC)cc2)sc2c1CCN(C)C2,-17.8,-5.4,-7.0,2.8,-19.8,/,/,
COc1ccc2cc3cc(C(=O)NCC4CCCO4)oc3nc2c1 (stereo not drawn),i,i,i,48.0*,i,65.8*,70.9*,
CCCCc1cc(=O)oc2c(CN3CCCC3)c(O)ccc12,i,i,i,77.2*,i,65.5*,74.5*,
Cc1cc(NCCOCCO)n2c(nc3ccccc32)c1C#N,i,i,i,48.2*,i,85.4*,92.4*,
C[C@H](O)[C@@H]1CN2CCc3c([nH]c4c(-c5ccccc5)cccc34)[C@@H]2C[C@@H]1N(C)CC1CCCCC1,-64.1,-9.7,-46.3,0.9,-30.3,/,/,
